Experimental data from PubChem BioAssay AID1159580 (chemical genetic matrix, 2015).
Among all 5,500 compounds or so, about 2,000 (36%) were called active. Another 18% or so got no clear call; they are omitted. Rule as the data show it: active = normalized growth mostly below about 0.91 (no sharp cut-off); inconclusive = no clear call, values can overlap the other calls; inactive = mostly above about 0.92. Some of the results follow.

Test: chemical genetic growth profiling, strain panel (AID 1159580);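 also: tested at 20 µM; growth read once vehicle control cultures reached saturation at 30 °C; 1 = growth at the plate median or of vehicle wells; lower values mean less growth of the strain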
Conditions: S. cerevisiae deletion strains, growth OD

Measured: normalized growth

O=C1NCN(c2ccccc2)C12CCN(CC1COc3ccccc3O1)CC2 (stereo not given)
inactive: locus YAL040C, strain CLN3, hits give low values 1 | locus YCL061C, strain MRC1 (second series), hits give low values 1.01 | locus YDR363W, strain ESC2, hits give low values 0.998 | locus YER002W, strain NOP16, hits give low values 1.02 | locus YGR229C, strain SMI1, hits give low values 0.999 | locus YMR307W, strain GAS1, hits give low values 0.999 | locus YNL128W, strain TEP1, hits give low values 1.04 | locus YNL175C, strain NOP13, hits give low values 1.02 | locus YNL197C, strain WHI3, hits give low values 1.02 | locus YNL224C, strain SQS1, hits give low values 1 | locus YOR083W, strain WHI5 (second series), hits give low values 1.04 | locus YPL055C, strain LGE1, hits give low values 1.01

Oc1cc(Cl)ccc1Oc1ccc(Cl)cc1Cl
active: locus YAL021C, strain ccr4, hits give low values 0.0638 | locus YAL026C, strain drs2, hits give low values 0.0609 | locus YAL030W, strain snc1, hits give low values 0.0536 | locus YBL061C, strain skt5, hits give low values 0.0556 | locus YBR009C, strain hhf1, hits give low values 0.061 | locus YBR023C, strain chs3, hits give low values 0.0591 | locus YBR171W, strain sec66, hits give low values 0.0725 | locus YBR231C, strain swc5, hits give low values 0.0579 | locus YBR279W, strain paf1, hits give low values 0.0562 | locus YCL011C, strain gbp2, hits give low values 0.0544 | locus YCL016C, strain dcc1, hits give low values 0.0625 | locus YCL069W, strain vba3, hits give low values 0.0589 | locus YCR088W, strain abp1, hits give low values 0.0589 | locus YDL005C, strain med2, hits give low values 0.0705 | locus YDL040C, strain nat1, hits give low values 0.0546 | locus YDR001C, strain nth1, hits give low values 0.0558 | locus YDR069C, strain doa4, hits give low values 0.0627 | locus YDR137W, strain rgp1, hits give low values 0.0997 | locus YDR159W, strain sac3, hits give low values 0.0882 | locus YDR195W, strain ref2 0.117 | locus YDR297W, strain sur2, hits give low values 0.0544 | locus YDR334W, strain swr1, hits give low values 0.0588 | locus YDR335W, strain msn5, hits give low values 0.0583 | locus YDR392W, strain spt3, hits give low values 0.0729 | locus YEL003W, strain gim4, hits give low values 0.0524 | locus YEL037C, strain rad23, hits give low values 0.0551 | locus YEL061C, strain CIN8 (second series), hits give low values 0.0576 | locus YER015W, strain faa2, hits give low values 0.0585 | locus YER016W, strain bim1, hits give low values 0.0591 | locus YER111C, strain swi4, hits give low values 0.0671 | locus YER155C, strain BEM2 (second series), hits give low values 0.0885 | locus YFR010W, strain ubp6, hits give low values 0.0707 | locus YGL167C, strain pmr1, hits give low values 0.0693 | locus YGL173C, strain kem1, hits give low values 0.0649 | locus YGL227W, strain vid30, hits give low values 0.0625 | locus YGL240W, strain doc1, hits give low values 0.0739 | locus YGL253W, strain hxk2, hits give low values 0.054 | locus YHR013C, strain ard1, hits give low values 0.104 | locus YHR027C, strain rpn1, hits give low values 0.059 | locus YHR030C, strain SLT2, hits give low values 0.104 | locus YHR079C, strain IRE1, hits give low values 0.121 | locus YHR142W, strain chs7, hits give low values 0.0756 | locus YJL092W, strain hpr5, hits give low values 0.0585 | locus YJL095W, strain BCK1 (second series), hits give low values 0.0552 | locus YJL095W, strain BCK1, hits give low values 0.127 | locus YJL115W, strain asf1, hits give low values 0.0692 | locus YJL129C, strain trk1, hits give low values 0.084 | locus YJL154C, strain vps35, hits give low values 0.0565 | locus YJL164C, strain tpk1, hits give low values 0.0601 | locus YJL166W, strain qcr8, hits give low values 0.0623 | locus YJR066W, strain TOR1, hits give low values -0.00201 | locus YKL160W, strain elf1, hits give low values 0.0596 | locus YKR026C, strain gcn3, hits give low values 0.0592 | locus YKR091W, strain srl3, hits give low values 0.0544 | locus YLL001W, strain dnm1, hits give low values 0.0612 | locus YLL026W, hits give low values 0.0561 | locus YLL041C, strain sdh2, hits give low values 0.0533 | locus YLR027C, strain aat2, hits give low values 0.0538 | locus YLR113W, strain HOG1, hits give low values 0.158 | locus YLR221C, strain rsa3, hits give low values 0.0589 | locus YLR258W, strain gsy2, hits give low values 0.0574 | locus YLR262C, strain YPT6 (second series), hits give low values 0.0751 | locus YLR320W, strain mms22, hits give low values 0.0752 | locus YLR342W, strain FKS1, hits give low values 0.0642 | locus YLR357W, strain rsc2, hits give low values 0.118 | locus YLR370C, strain arc18, hits give low values 0.0628 | locus YLR384C, strain iki3, hits give low values 0.057 | locus YML120C, strain ndi1, hits give low values 0.0562 | locus YMR058W, strain fet3, hits give low values 0.0596 | locus YMR125W, strain sto1, hits give low values 0.0732 | locus YMR129W, hits give low values 0.0549 | locus YMR205C, strain PFK2, hits give low values 0.0834 | locus YMR231W, strain pep5, hits give low values 0.0636 | locus YNL071W, strain lat1, hits give low values 0.0584 | locus YNL183C, strain NPR1, hits give low values 0.00315 | locus YNL209W, strain ssb2, hits give low values 0.0563 | locus YNL248C, strain rpa49, hits give low values 0.0865 | locus YNL322C, strain KRE1 (second series), hits give low values 0.0621 | locus YNR049C, strain mso1, hits give low values 0.0553 | locus YOR001W, strain rrp6, hits give low values 0.0701 | locus YOR070C, strain gyp1, hits give low values 0.0564 | locus YOR080W, strain dia2, hits give low values 0.0614 | locus YOR083W, strain WHI5, hits give low values 0.0594 | locus YOR106W, strain vam3, hits give low values 0.066 | locus YOR231W, strain MKK1, hits give low values 0.109 | locus YOR265W, strain rbl2, hits give low values 0.0537 | locus YOR270C, strain vph1, hits give low values 0.0953 | locus YOR290C, strain snf2, hits give low values 0.0603 | locus YPL051W, strain arl3, hits give low values 0.0598 | locus YPL078C, strain atp4, hits give low values 0.0627 | locus YPL106C, strain sse1, hits give low values 0.103 | locus YPL240C, strain hsp82, hits give low values 0.0561 | locus YPL256C, strain CLN2, hits give low values 0.121
